{
  "source": "the supplement of paper PMC6953052",
  "note": "The full ranking holds about 1,700 compounds; the median of “fraction of GFP-LC3-positive cells (≥5 vesicles/cell)” is about 0.058, and the highest 2% start at about 0.59. This excerpt belongs to a sample that is enriched for the highest values.",
  "data": [
    {"system": "CbCln3 +/+ GFP-LC3 cerebellar neuronal cells", "assay": "fraction of GFP-LC3-positive cells (≥5 vesicles/cell); higher = more autophagosome accumulation", "summary_of_the_method": "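Wild-type or mutant CbCln3 cerebellar cells stably expressing GFP-LC3 (2 × 10^3/well, 384-well) received ~50 nL compound in DMSO by pin transfer, in duplicate, for 24 h at 33 °C. Hoechst 33342 and LysoTracker Red were added for the final 30 min before 3.2% PFA fixation and 10× imaging of three fields per well. CellProfiler counted GFP-LC3 vesicles per cell. The value is the fraction of cells with 5 or more vesicles, averaged over duplicates, with out-of-focus images excluded.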", "values": [
      {"smiles": "CCOC(=O)C1=C(C)NC(=S)NC1c1cccc(O)c1", "note": "(stereo unspecified) [Monastrol]", "fraction of GFP-LC3-positive cells": 0.199},
      {"smiles": "CNC1(C)C2CCC(C2)C1(C)C.Cl", "note": "(stereo unspecified) [Mecamylamine hydrochloride]", "fraction of GFP-LC3-positive cells": 0.093},
      {"smiles": "CN(Cc1cnc2nc(N)nc(N)c2n1)c1ccc(C(=O)NC(CCC(=O)O)C(=O)O)cc1", "note": "(racemic) [Amethopterin (R,S)]", "fraction of GFP-LC3-positive cells": 0.0411},
      {"smiles": "CC(=O)Oc1ccc(C(c2ccc(OC(C)=O)cc2)c2ccccn2)cc1", "note": "[Bisacodyl]", "fraction of GFP-LC3-positive cells": 0.0605},
      {"smiles": "CC/C=C\\C/C=C\\C/C=C\\C/C=C\\CCCCC(=O)O", "note": "[6(Z), 9(Z), 12(Z), 15(Z)-Octadecatetraenoic acid]", "fraction of GFP-LC3-positive cells": 0.0591},
      {"smiles": "CC(C(=O)O)c1ccc(-c2ccccc2)c(F)c1", "note": "(stereo unspecified) [Flurbiprofen]", "fraction of GFP-LC3-positive cells": 0.0432},
      {"smiles": "Cl.O=C1CC2(CCCC2)CC(=O)N1CCCCN1CCN(c2ncccn2)CC1", "note": "[Buspirone hydrochloride]", "fraction of GFP-LC3-positive cells": 0.0334},
      {"smiles": "CC(C)[N+]1(C)[C@@H]2CC[C@@H]1CC(OC(=O)C(CO)c1ccccc1)C2.[Br-]", "note": "(stereo partly specified) [Ipratropium bromide]", "fraction of GFP-LC3-positive cells": 0.0779},
      {"smiles": "CC[C@]12CCCN3CCc4c(n(c5ccccc45)[C@](O)(C(=O)OC)C1)[C@@H]32", "note": "[Epivincamine]", "fraction of GFP-LC3-positive cells": 0.0608},
      {"smiles": "CC(=O)N(CC(O)CN(C(C)=O)c1c(I)c(C(=O)NCC(O)CO)c(I)c(C(=O)NCC(O)CO)c1I)c1c(I)c(C(=O)NCC(O)CO)c(I)c(C(=O)NCC(O)CO)c1I", "note": "(stereo unspecified) [Iodixanol]", "fraction of GFP-LC3-positive cells": 0.0455},
      {"smiles": "COc1ccc2cc(C(C)C(=O)O)ccc2c1", "note": "(stereo unspecified) [Naproxen]", "fraction of GFP-LC3-positive cells": 0.053},
      {"smiles": "CC(C)(C)C(=O)OCOC(=O)[C@@H]1N2C(=O)[C@@H](/N=C/N3CCCCCC3)[C@H]2SC1(C)C.Cl", "note": "[Pivmecillinam hydrochloride]", "fraction of GFP-LC3-positive cells": 0.0551},
      {"smiles": "C[N+]1(C)CCC(OC(=O)C(O)(c2ccccc2)C2CCCC2)C1.[Br-]", "note": "(stereo unspecified) [Glycopyrrolate]", "fraction of GFP-LC3-positive cells": 0.0526},
      {"smiles": "CCCCC/C=C\\C\\C=C/C=C/C=C/[C@@H](O)[C@@H](O)CCCC(=O)O", "fraction of GFP-LC3-positive cells": 0.0542},
      {"smiles": "O=C(O)c1cccnc1", "note": "[Niacin]", "fraction of GFP-LC3-positive cells": 0.0475},
      {"smiles": "CC/C=C\\C/C=C\\C/C=C\\C/C=C\\C/C=C\\C/C=C\\CCC(=O)O", "note": "[Docosahexaenoic acid (22:6 n-3)]", "fraction of GFP-LC3-positive cells": 0.0751},
      {"smiles": "CC/C=C\\C/C=C\\C/C=C\\C/C=C\\C/C=C\\C/C=C\\CCC(=O)O", "fraction of GFP-LC3-positive cells": 0.0655},
      {"smiles": "CC/C=C\\C/C=C\\C/C=C\\C/C=C\\C/C=C\\C/C=C\\CCC(=O)O", "note": "[Docosahexaenoic acid (22:6 N-3)]", "fraction of GFP-LC3-positive cells": 0.0787},
      {"smiles": "C[C@@H]1C[C@H]2[C@@H]3CCC4=CC(=O)C=C[C@]4(C)[C@@]3(F)[C@@H](O)C[C@]2(C)[C@@]1(O)C(=O)CO", "note": "[dexamethasone]", "fraction of GFP-LC3-positive cells": 0.0637},
      {"smiles": "CCCCCCCC(=O)OC[C@H](CO)OC(=O)CCCCCCC", "fraction of GFP-LC3-positive cells": 0.0799},
      {"smiles": "CCCCCCCC(=O)OC[C@H](CO)OC(=O)CCCCCCC", "note": "[1,2-Dioctanoyl-SN-glycerol]", "fraction of GFP-LC3-positive cells": 0.058}
    ]}
  ]
}
